Assay results from PubChem BioAssay (Tox21).
Several values for one entry are separate records, joined by “and”; a condition that tells them apart may be missing. Equal entries are not always repeated. Values without a mark were called inactive. Inconclusive results are not listed. Where a call stands in place of a potency, no number is given. Activity calls are given as the source filed them. Unless noted, calls come from the whole dose curve.

biological target: Acetylcholinesterase (Homo sapiens) (UniProt P22303); assay: Acetylcholinesterase (AChE) small molecule antagonists: fluorescence cell-based qHTS assay (AID 1347398); settings: SH-SY5Y cells; Potency: AChE activity; series mostly up to 115 µM; note: nearly all actives have a fitted effect of over 50% in size
Sequence (P22303 whole entry, looked up): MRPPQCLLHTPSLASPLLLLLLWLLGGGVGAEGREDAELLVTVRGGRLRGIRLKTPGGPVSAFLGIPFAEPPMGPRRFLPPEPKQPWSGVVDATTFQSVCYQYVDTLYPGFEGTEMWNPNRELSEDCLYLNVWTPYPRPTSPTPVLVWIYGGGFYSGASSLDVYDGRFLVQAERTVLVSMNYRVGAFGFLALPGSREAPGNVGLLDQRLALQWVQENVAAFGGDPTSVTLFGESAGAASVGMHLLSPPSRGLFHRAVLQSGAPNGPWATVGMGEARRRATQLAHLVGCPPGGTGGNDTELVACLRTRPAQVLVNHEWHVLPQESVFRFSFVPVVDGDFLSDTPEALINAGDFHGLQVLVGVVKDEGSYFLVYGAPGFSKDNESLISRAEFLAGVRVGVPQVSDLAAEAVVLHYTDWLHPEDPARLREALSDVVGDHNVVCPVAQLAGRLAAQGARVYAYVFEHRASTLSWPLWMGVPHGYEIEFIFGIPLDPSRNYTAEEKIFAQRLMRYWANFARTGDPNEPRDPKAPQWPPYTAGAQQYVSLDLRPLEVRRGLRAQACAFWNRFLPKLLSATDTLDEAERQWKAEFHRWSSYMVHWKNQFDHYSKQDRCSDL
Method in brief: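 Cellular AChE inhibition: SH-SY5Y cells treated with test chemical for 30 min at 37 C, then acetylthiocholine hydrolysis followed over 40 min at room temperature via thiocholine-reactive Thiolite Green fluorescence (490/520 nm).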
Potency is the fitted concentration of half-maximal effect.

For COC(N)=O, which Potency is on record?
The Potency was “inactive”.

CCOP(O)OCC was tested. Which Potency did it give?
Its Potency is “inactive”.

With COC(=O)c1cncn1C(C)c1ccccc1 (stereo unspecified) as the molecule, how does the Potency read?
The Potency was “inactive”.

How did the Potency turn out when COP(=O)(OC)O/C(=C/Cl)c1cc(Cl)c(Cl)cc1Cl was run?
The Potency was 37.6 µM (active).

Which Potency does the source give for CCCN(CC1CC1)c1c([N+](=O)[O-])cc(C(F)(F)F)cc1[N+](=O)[O-] here?
Its Potency is “inactive”.

For O=C(O)C(F)(F)C(F)(F)C(F)(F)C(F)(F)C(F)(F)C(F)(F)C(F)(F)C(F)(F)C(F)(F)C(F)(F)F, which Potency is on record?
The Potency was “inactive”.

CCCCC(O)(Cn1cncn1)c1ccc(Cl)cc1Cl (stereo unspecified) was tested. Which Potency did it give?
Its Potency is “inactive”.

How did the Potency turn out when O=C1NCN(c2ccccc2)C12CCN(CCCOc1ccc(F)cc1)CC2 was run?
Its Potency is “inactive”.

ClC=C(Cl)Cl was tested. Which Potency did it give?
Its Potency is “inactive”.

For O=C(NCc1cccnc1)Nc1ccc([N+](=O)[O-])cc1, which Potency is on record?
The Potency was “inactive”.

How did the Potency turn out when O=C(CCl)c1ccc(Cl)cc1Cl was run?
The Potency was “inactive”.

How did the activity change, negative = inhibition turn out when NCC(CC(=O)O)c1ccc(Cl)cc1 (stereo unspecified) was run?
The activity change, negative = inhibition was 5.21% [at 0.439 µM].

How did the Potency turn out when O=C(NC(=O)c1c(F)cccc1F)Nc1ccc(OC(F)(F)C(F)OC(F)(F)F)c(Cl)c1 (stereo unspecified) was run?
The Potency was “inactive”.

How did the Potency turn out when C[N+](C)(C)CCCl was run?
Its Potency is “inactive”.

CC(C)=CCOc1c2occc2cc2ccc(=O)oc12 was tested. Which Potency did it give?
Its Potency is “inactive”.

With [O-][Cl+]O as the molecule, how does the Potency read?
Its Potency is “inactive”.

With CN1C(=O)C(O)N=C(c2ccccc2)c2cc(Cl)ccc21 (stereo unspecified) as the molecule, how does the Potency read?
The Potency was “inactive”.

Which Potency does the source give for O=C(O)c1ccccc1C(=O)Nc1cccc2ccccc12 here?
The Potency was “inactive”.

How did the Potency turn out when CNP(=O)(OC)Oc1ccc(C(C)(C)C)cc1Cl (stereo unspecified) was run?
The Potency was 31.7 µM (active).

For Clc1cccc(SC2CCNCC2)n1, which Potency is on record?
The Potency was “inactive”.

Which Potency does the source give for II here?
Its Potency is “inactive”.

For CC(C)N(CCC(C(N)=O)(c1ccccc1)c1ccccn1)C(C)C (stereo unspecified), which Potency is on record?
The Potency was “inactive”.

With CC(c1ccc(O)cc1)(c1ccc(O)cc1)c1ccc(O)cc1 as the molecule, how does the Potency read?
Its Potency is “inactive”.

With COc1nn(CSP(=S)(OC)OC)c(=O)s1 as the molecule, how does the Potency read?
Its Potency is “inactive”.

Which Potency does the source give for CCCC(Cn1cncn1)c1ccc(Cl)cc1Cl (stereo unspecified) here?
The Potency was “inactive”.

Clc1cc(Cl)c(Cl)c(Cl)c1 was tested. Which Potency did it give?
The Potency was “inactive”.

CC1CC(CC2CCC(N)C(C)C2)CCC1N (stereo unspecified) was tested. Which Potency did it give?
Its Potency is “inactive”.

Which Potency does the source give for CCC(Cl)CCl (stereo unspecified) here?
The Potency was “inactive”.

Which Potency does the source give for Cc1ccc(-c2c(Cl)nc(C#N)n2S(=O)(=O)N(C)C)cc1 here?
Its Potency is “inactive”.

How did the Potency turn out when CCO[C@H]1O[C@@H]2OC3(C)CC[C@H]4[C@H](C)CC[C@@H]([C@H]1C)[C@@]24OO3 was run?
Its Potency is “inactive”.

Which Potency does the source give for S=C=NCc1ccccc1 here?
The Potency was “inactive”.

BrCCCCBr was tested. Which Potency did it give?
Its Potency is “inactive”.

How did the Potency turn out when CCCCC(CC)COP(=O)(Oc1ccccc1)Oc1ccccc1 (stereo unspecified) was run?
The Potency was “inactive”.

How did the Potency turn out when O=[N+]([O-])C(Br)(CO)CO was run?
The Potency was “inactive”.

How did the Potency turn out when C=CCOC(C)=O was run?
The Potency was “inactive”.

biological target: Acetylcholinesterase (Homo sapiens) (UniProt P22303); assay: Acetylcholinesterase (AChE) small molecule antagonists: enzyme-based qHTS assay with human liver microsomes (AID 1347399); settings: Potency: qHTS inhibition; series mostly up to 115 µM; note: nearly all actives have a fitted effect of over 60% in size
Method in brief: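 Recombinant human AChE (50 mU/mL in the enzyme mix) and human liver microsomes (0.25 mg/mL final) were preincubated with compound and NADPH (0.25 mg/mL final) for 30 min at 37 C. Acetylthiocholine/DTNB was then added; thiocholine was read colorimetrically after 10 min at room temperature.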

How did the Potency turn out when COC(N)=O was run?
The Potency was “inactive”.

Which Potency does the source give for CCOP(O)OCC here?
Its Potency is “inactive”.

How did the Potency turn out when COC(=O)c1cncn1C(C)c1ccccc1 (stereo unspecified) was run?
Its Potency is “inactive”.

Which Potency does the source give for COP(=O)(OC)O/C(=C/Cl)c1cc(Cl)c(Cl)cc1Cl here?
Its Potency is “inactive”.

Which Potency does the source give for CCCN(CC1CC1)c1c([N+](=O)[O-])cc(C(F)(F)F)cc1[N+](=O)[O-] here?
Its Potency is “inactive”.

Which Potency does the source give for O=C(O)C(F)(F)C(F)(F)C(F)(F)C(F)(F)C(F)(F)C(F)(F)C(F)(F)C(F)(F)C(F)(F)C(F)(F)F here?
The Potency was “inactive”.

For CCCCC(O)(Cn1cncn1)c1ccc(Cl)cc1Cl (stereo unspecified), which Potency is on record?
The Potency was “inactive”.

Which Potency does the source give for O=C1NCN(c2ccccc2)C12CCN(CCCOc1ccc(F)cc1)CC2 here?
The Potency was “inactive”.

With ClC=C(Cl)Cl as the molecule, how does the Potency read?
Its Potency is “inactive”.

Which Potency does the source give for O=C(NCc1cccnc1)Nc1ccc([N+](=O)[O-])cc1 here?
The Potency was “inactive”.

O=C(CCl)c1ccc(Cl)cc1Cl was tested. Which Potency did it give?
Its Potency is “inactive”.

How did the activity change, negative = inhibition turn out when NCC(CC(=O)O)c1ccc(Cl)cc1 (stereo unspecified) was run?
The activity change, negative = inhibition was -0.275% [at 0.435 µM].

Which Potency does the source give for O=C(NC(=O)c1c(F)cccc1F)Nc1ccc(OC(F)(F)C(F)OC(F)(F)F)c(Cl)c1 (stereo unspecified) here?
Its Potency is “inactive”.

With C[N+](C)(C)CCCl as the molecule, how does the Potency read?
Its Potency is “inactive”.

Which Potency does the source give for CC(C)=CCOc1c2occc2cc2ccc(=O)oc12 here?
The Potency was “inactive”.

How did the Potency turn out when [O-][Cl+]O was run?
Its Potency is “inactive”.

With O=C(O)c1ccccc1C(=O)Nc1cccc2ccccc12 as the molecule, how does the Potency read?
Its Potency is “inactive”.

CNP(=O)(OC)Oc1ccc(C(C)(C)C)cc1Cl (stereo unspecified) was tested. Which Potency did it give?
The Potency was “inactive”.

With Clc1cccc(SC2CCNCC2)n1 as the molecule, how does the Potency read?
The Potency was “inactive”.

For II, which Potency is on record?
The Potency was “inactive”.

Which Potency does the source give for CC(C)N(CCC(C(N)=O)(c1ccccc1)c1ccccn1)C(C)C (stereo unspecified) here?
Its Potency is “inactive”.

For CC(c1ccc(O)cc1)(c1ccc(O)cc1)c1ccc(O)cc1, which Potency is on record?
The Potency was “inactive”.

For COc1nn(CSP(=S)(OC)OC)c(=O)s1, which Potency is on record?
The Potency was “inactive”.

With CCCC(Cn1cncn1)c1ccc(Cl)cc1Cl (stereo unspecified) as the molecule, how does the Potency read?
Its Potency is “inactive”.

Which Potency does the source give for Clc1cc(Cl)c(Cl)c(Cl)c1 here?
Its Potency is “inactive”.

Which Potency does the source give for CC1CC(CC2CCC(N)C(C)C2)CCC1N (stereo unspecified) here?
The Potency was “inactive”.

Which Potency does the source give for CCC(Cl)CCl (stereo unspecified) here?
Its Potency is “inactive”.

For Cc1ccc(-c2c(Cl)nc(C#N)n2S(=O)(=O)N(C)C)cc1, which Potency is on record?
Its Potency is “inactive”.

Which Potency does the source give for CCO[C@H]1O[C@@H]2OC3(C)CC[C@H]4[C@H](C)CC[C@@H]([C@H]1C)[C@@]24OO3 here?
Its Potency is “inactive”.

Which Potency does the source give for S=C=NCc1ccccc1 here?
The Potency was “inactive”.

With BrCCCCBr as the molecule, how does the Potency read?
Its Potency is “inactive”.

For CCCCC(CC)COP(=O)(Oc1ccccc1)Oc1ccccc1 (stereo unspecified), which Potency is on record?
Its Potency is “inactive”.

For O=[N+]([O-])C(Br)(CO)CO, which Potency is on record?
Its Potency is 71 µM (active).

Which Potency does the source give for C=CCOC(C)=O here?
Its Potency is “inactive”.

biological target: Cytochrome P450 2D6 (Homo sapiens) (UniProt P10635); assay: Cytochrome P450 Family 2 Subfamily D Member 6 (CYP2D6) small molecule antagonists: luciferase reporter qHTS assay (AID 1671196; active = well fitted inhibition curve with a large enough effect in the repeat runs; note: nearly all actives have a fitted effect of over 50% in size); settings: P450-Glo CYP2D6 enzyme assay, luciferin luminescence, 1 h; series mostly up to 115 µM
Sequence (P10635 whole entry, looked up): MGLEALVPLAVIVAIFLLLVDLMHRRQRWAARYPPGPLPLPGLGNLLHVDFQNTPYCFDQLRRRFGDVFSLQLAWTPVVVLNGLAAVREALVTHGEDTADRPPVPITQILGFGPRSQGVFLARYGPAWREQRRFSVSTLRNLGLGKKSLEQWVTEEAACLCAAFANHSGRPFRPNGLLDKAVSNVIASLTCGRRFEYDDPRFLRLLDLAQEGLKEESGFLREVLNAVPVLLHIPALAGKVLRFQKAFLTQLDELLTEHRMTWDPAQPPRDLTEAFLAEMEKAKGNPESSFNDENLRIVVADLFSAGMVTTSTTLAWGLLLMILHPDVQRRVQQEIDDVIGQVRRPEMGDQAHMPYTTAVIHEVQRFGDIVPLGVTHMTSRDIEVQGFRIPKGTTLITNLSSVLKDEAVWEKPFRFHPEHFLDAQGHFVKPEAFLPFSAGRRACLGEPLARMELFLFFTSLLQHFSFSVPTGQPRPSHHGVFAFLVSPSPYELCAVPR
Method in brief: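 Luminogenic proluciferin substrate, CYP2D6 enzyme; 10 min RT preincubation with compound, NADPH regeneration system added, 1 h RT. Stop/detection reagent, 20 min RT, luminescence read (RLU). Signal proportional to CYP activity.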

COC(N)=O was tested. Which Potency did it give?
Its Potency is “inactive”.

CCOP(O)OCC was tested. Which Potency did it give?
Its Potency is “inactive”.

With COC(=O)c1cncn1C(C)c1ccccc1 (stereo unspecified) as the molecule, how does the Potency read?
The Potency was 8.71 µM (active).

With COP(=O)(OC)O/C(=C/Cl)c1cc(Cl)c(Cl)cc1Cl as the molecule, how does the Potency read?
The Potency was 33.5 µM (active).

For CCCN(CC1CC1)c1c([N+](=O)[O-])cc(C(F)(F)F)cc1[N+](=O)[O-], which Potency is on record?
Its Potency is “inactive”.

How did the Potency turn out when O=C(O)C(F)(F)C(F)(F)C(F)(F)C(F)(F)C(F)(F)C(F)(F)C(F)(F)C(F)(F)C(F)(F)C(F)(F)F was run?
Its Potency is “inactive”.

How did the Potency turn out when CCCCC(O)(Cn1cncn1)c1ccc(Cl)cc1Cl (stereo unspecified) was run?
The Potency was 31.7 µM (active).

How did the Potency turn out when O=C1NCN(c2ccccc2)C12CCN(CCCOc1ccc(F)cc1)CC2 was run?
Its Potency is 0.347 µM (active).

How did the Potency turn out when ClC=C(Cl)Cl was run?
Its Potency is “inactive”.

Which Potency does the source give for O=C(NCc1cccnc1)Nc1ccc([N+](=O)[O-])cc1 here?
The Potency was 35.6 µM (active).

Which Potency does the source give for O=C(CCl)c1ccc(Cl)cc1Cl here?
The Potency was 39.8 µM (active) and 38.9 µM (active).

Which activity change, negative = inhibition does the source give for NCC(CC(=O)O)c1ccc(Cl)cc1 (stereo unspecified) here?
Its activity change, negative = inhibition is -6.8% [at 0.435 µM].

With O=C(NC(=O)c1c(F)cccc1F)Nc1ccc(OC(F)(F)C(F)OC(F)(F)F)c(Cl)c1 (stereo unspecified) as the molecule, how does the Potency read?
Its Potency is “inactive”.

For C[N+](C)(C)CCCl, which Potency is on record?
Its Potency is “inactive”.

CC(C)=CCOc1c2occc2cc2ccc(=O)oc12 was tested. Which Potency did it give?
The Potency was 4.9 µM (active).

For [O-][Cl+]O, which Potency is on record?
The Potency was “inactive”.

Which Potency does the source give for O=C(O)c1ccccc1C(=O)Nc1cccc2ccccc12 here?
The Potency was 31.7 µM (active).

CNP(=O)(OC)Oc1ccc(C(C)(C)C)cc1Cl (stereo unspecified) was tested. Which Potency did it give?
The Potency was 71 µM (active).

For II, which Potency is on record?
Its Potency is 28.3 µM (active).

For CC(c1ccc(O)cc1)(c1ccc(O)cc1)c1ccc(O)cc1, which Potency is on record?
Its Potency is 71 µM (active).

COc1nn(CSP(=S)(OC)OC)c(=O)s1 was tested. Which Potency did it give?
The Potency was 31.7 µM (active).

CCCC(Cn1cncn1)c1ccc(Cl)cc1Cl (stereo unspecified) was tested. Which Potency did it give?
The Potency was 31.7 µM (active).

With Clc1cc(Cl)c(Cl)c(Cl)c1 as the molecule, how does the Potency read?
The Potency was “inactive”.

For CC1CC(CC2CCC(N)C(C)C2)CCC1N (stereo unspecified), which Potency is on record?
Its Potency is 12.8 µM (active).

How did the Potency turn out when CCC(Cl)CCl (stereo unspecified) was run?
Its Potency is “inactive”.

Cc1ccc(-c2c(Cl)nc(C#N)n2S(=O)(=O)N(C)C)cc1 was tested. Which Potency did it give?
The Potency was “inactive”.

How did the Potency turn out when CCO[C@H]1O[C@@H]2OC3(C)CC[C@H]4[C@H](C)CC[C@@H]([C@H]1C)[C@@]24OO3 was run?
The Potency was “inactive”.

For S=C=NCc1ccccc1, which Potency is on record?
The Potency was 28.6 µM (active).

With BrCCCCBr as the molecule, how does the Potency read?
Its Potency is “inactive”.

Which Potency does the source give for CCCCC(CC)COP(=O)(Oc1ccccc1)Oc1ccccc1 (stereo unspecified) here?
Its Potency is “inactive”.

How did the Potency turn out when O=[N+]([O-])C(Br)(CO)CO was run?
Its Potency is “inactive”.

Which Potency does the source give for C=CCOC(C)=O here?
Its Potency is “inactive”.
